# Assay results as given in PubChem BioAssay AID1851 (National Center for Advancing Translational Sciences (NCATS), 2009).
# Among all 16,000 compounds or so, about 2,600 (16%) were called active. Inconclusive results (about 20%) are left out. A selection follows. A number with no mark means an inactive call. The call rests on the fitted dose curve; in most records, active means well fitted curve in the direction sought with a large enough effect; inconclusive means small, poorly fitted or top-dose-only effect, or effect the other way; inactive means no such curve, though single readings can be large or run the other way.
# Biological target: Cytochrome P450 2D6 (Homo sapiens) (UniProt P10635)
# Test: Cytochrome panel assay with activity outcomes
# Conditions: recombinant CYP, pro-luciferin dealkylation, luminescence, p450-cyp2d6; series mostly up to 57.1 µM; activity, negative = inhibition: at the top concentration
# On the % scale 0 is the no-effect control and ±100 the full control effect.
# Cytochrome P450 2D6 (Homo sapiens), sequence (P10635 whole entry, looked up): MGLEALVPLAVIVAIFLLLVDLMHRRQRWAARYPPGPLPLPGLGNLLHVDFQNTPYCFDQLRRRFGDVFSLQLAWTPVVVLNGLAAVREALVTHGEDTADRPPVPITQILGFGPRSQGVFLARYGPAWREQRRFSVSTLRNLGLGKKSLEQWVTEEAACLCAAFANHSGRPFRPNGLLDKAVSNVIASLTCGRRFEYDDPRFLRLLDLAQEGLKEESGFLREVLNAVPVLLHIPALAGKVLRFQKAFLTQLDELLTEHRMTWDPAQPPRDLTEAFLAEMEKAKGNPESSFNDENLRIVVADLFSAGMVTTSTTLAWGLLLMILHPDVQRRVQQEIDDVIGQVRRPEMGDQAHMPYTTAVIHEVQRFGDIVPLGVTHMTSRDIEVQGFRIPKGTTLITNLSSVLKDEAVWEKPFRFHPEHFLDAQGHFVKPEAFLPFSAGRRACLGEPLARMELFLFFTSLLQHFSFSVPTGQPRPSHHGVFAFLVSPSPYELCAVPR
Compound,"activity, negative = inhibition",AC50
CCOC(=O)Cc1c(C)nc2c(C#N)c[nH]n2c1=O,0.121%,
Cc1cc(C)c2nc(-c3ccccn3)cc(C(=O)Nc3ccc(S(=O)(=O)Nc4cc(C)on4)cc3)c2c1,8.05%,
COC(=O)CSc1cc(C(F)(F)F)nc(-c2ccccn2)n1,6.24%,
CCc1ccc(NC(=O)CS(=O)CC(=O)NCCCc2ccccc2)cc1 (configuration not stated),-22.8%,
O=C1NC(=O)C(c2ccccc2)(c2ccccc2)N1,,inactive
COc1ccccc1CNc1nc(-c2ccc3c(c2)OCO3)nc2ccccc12,,10 µM (active)
CCCCc1c(O)nc(SCCN(C)C)n(-c2ccccc2)c1=O,-18.2%,
COc1cccc(Cn2c(=O)c(-c3cccs3)nc3cnc(N(C)C)nc32)c1,-4.4%,
Cc1sc(NC(=O)c2ccc(OCC(C)C)cc2)c(C(N)=O)c1-c1ccc(Cl)cc1Cl,6.82%,
CCOc1ccc(-c2nnc3n2N=C(c2ccc(OC)cc2)CS3)cc1,3.29%,
COc1ccc(-c2nc3cnc(Nc4cccc(OC)c4)nc3n(Cc3cccs3)c2=O)cc1,4.57%,
N[C@@H](Cn1cc(F)c(=O)[nH]c1=O)C(=O)O,9.04%,
Cn1c(-c2ccccc2)cnc1N,,11.2 µM (active)
C=CCn1c(P(=O)(O)c2ccccc2)nc2ccccc21,-7.57%,
O=C(Oc1ccccc1)N1CCC2(CC1)CN(c1ccncc1)C2,5.3%,
CCOC(=O)N1CCN(C(=O)CSCc2ccc(Cl)cc2)CC1,-16%,
COc1cc(C(=O)OCC(=O)Nc2cc(C)on2)cc(OC)c1OC,-10.6%,
Cc1ccc(S(=O)(=O)CC#CCOC(=O)c2ccc([N+](=O)[O-])cc2)cc1,,12.6 µM (active)
CC(C)Cn1c(N)c(C(=O)CSc2ccc3c(c2)OCCO3)c(=O)n(C)c1=O,-14.7%,
OCCNc1nc2ccccc2[nH]1,1.74%,
COCCNC(=O)c1ccc2c(c1)ncn2-c1ccc(F)c(F)c1,3.19%,
CCCSc1nnc(CSc2nc3nc(C)cc(C)n3n2)o1,-9.07%,
COc1ccc(-n2c(C)n[nH]c2=O)cc1,15.3%,
Cc1ccc(NC(=O)c2nnn(-c3cc(C)cc(C)c3)c2N)cc1,-35.7%,
CN(C)c1ccc(NC(=O)c2cccc(N3C(=O)C4C5C=CC(C5)C4C3=O)c2)cc1 (configuration not stated),-1.14%,
COC(=O)c1c(-c2cc(OC)c(OC)c(OC)c2)c2ccc(OCc3ccccn3)cc2c(=O)n1-c1ccc(N)cc1,-4.78%,

Compound,"activity, negative = inhibition",AC50
CC(=O)NCCNc1ncnc2ccc(-c3ccccc3C(F)(F)F)cc12,,20 µM (active)
COc1ccc(CNc2ccnc(-c3cccnc3)n2)c(OC)c1,,10 µM (active)
CCCCCOc1ccc(C(=O)NCC2(c3ccccc3)CCOCC2)cc1,,17.8 µM (active)
COc1ccccc1-c1cc(NCc2ccccc2)ncn1,,20 µM (active)
CCN(CC)CCn1c(=S)[nH]c2cc3c(cc2c1=O)OCO3,,0.631 µM (active)
CCCC(=O)Nc1nc2n(n1)C(c1ccccc1)CC(=O)N2 (configuration not stated),22.6%,
CCCC[C@@H]1C[C@H]1C(NC(=O)c1cccs1)c1ccc(-c2ccccc2)cc1 (some centres not stated),4.23%,
CCCc1ncc(C[n+]2ccccc2C)c(N)n1,-3.66% [at 25.6 µM],
CC1(C)CCC=[N+]1[O-],2.61%,
Cc1cc(C)c(S(C)(=O)=O)c(Oc2ccc(C(C)(C)C)cc2)n1,-9.68%,
O=C(C(Cc1ccccc1)N1C(=O)C2C3CCC(C3)C2C1=O)N1CCCCC1 (configuration not stated),-5.07%,
Cc1ccc(NC(=O)CCC(=O)c2ccc(F)cc2)cc1Cl,-10.9%,
O=C(O)CCCCCNC(=O)c1ccccc1Br,15.5%,
COC(=O)[C@@H]1O[C@@H](c2c(OC)c(OC)c(C)c(OC)c2OC)[C@H](C)[C@@H](O)[C@@H]1C,15.2% [at 11.4 µM],
CC(C)Oc1ccc(CNC(=O)CC(c2ccccc2)c2cc(Cl)ccc2O)cc1 (configuration not stated),,14.1 µM (active)
O=C(NC(=S)Nc1ccc(Oc2ccc(Cl)cc2)cc1)c1ccccc1,-13.6%,
CC(C)c1ccc(OCc2ccc(C(=O)N3CCN(c4ccccn4)CC3)cc2)cc1,7.85%,
COCCn1c(Cc2ccccc2)nnc1SCc1nc2ccccc2c(=O)[nH]1,7.43%,
N#Cc1cccc(-c2nc(NCCN3CCOCC3)c3ccccc3n2)c1,,7.94 µM (active)
CSc1nc2cc(S(=O)(=O)N3CCCCC3)ccc2s1,11.3% [at 11.4 µM],
N#Cc1c(-c2ccc(Cl)cc2)nc2n(c1=O)CCCS2,-20.7%,
N#Cc1c2c(c(-n3cnc4ccccc43)n3c1nc1ccccc13)CCC2,1.48%,
COC(=O)C1=C(C)NC(C)=C([N+](=O)[O-])[C@@H]1c1ccccc1C(F)(F)F,,6.31 µM (active)
O=C(COc1cccc2ccccc12)N1c2ccccc2CCc2ccccc21,-6.12%,
CC(=O)Nc1cccc(N2C(=O)CCC2=O)c1,7.17%,
CN(C)c1ncc2ncc(=O)n(CCC#N)c2n1,3.67%,
